# This is a sample that favours compounds with a hit; in the whole collection about 8.3% have one here.
# SW480 rereplic = A quantitative high throughput screen for small molecules that induce DNA re-replication in SW480 colon adenocarcinoma cells; SW480 DNA re-replication, Hoechst DNA content imaging, 48 h; Potency, µM (top dose mostly 46.1 µM), for the others: at the highest dose re-replication activation, actives largely listed as activators; 1.8% of 340,000 active; AID 624297, 2012; also: potency is read from the fitted curve at half-maximal effect; % of control where 0% means no effect; nearly all actives have a fitted effect of over 55% in size
#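 Per well, 250 cells were exposed to pinned compound for 48 hr. Nuclear DNA was visualised with Hoechst (40 min, 37 C) and total object intensity recorded by fluorescence scanning.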
# Gal4-VP16 FLuc = VP16 counterscreen qHTS for inhibitors of ROR gamma transcriptional activity; Drosophila S2 Gal4-VP16 UAS-luciferase, luminescence, 20 h; Potency, µM (highest dose often 53.6 µM), for the others: at the highest dose activity, negative = inhibition, hits mostly inhibitors; 3.5% of 310,000 active; AID 2546, 2010;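 also: Gal4-VP16 expression switched on by copper sulfate through the metallothionein promoter; potency is read from the fitted curve at half-maximal effect; % is scaled to controls: 0 for no effect and ±100 for the full control effect; nearly all actives have a fitted effect of over 50% in size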
# Chronic BCR inh = qHTS Assay to Find Inhibitors of Chronic Active B-Cell Receptor Signaling; 0.05% of 340,000 active; AID 493014, 2011; Potency, µM (series often up to 46.1 µM), inactives show at the highest dose activity change, negative = inhibition, most hits filed as inhibitors; ABC-DLBCL IkBa-CBG/CBR reporter, luminescence ratio, 4 h; active = well fitted inhibition curve with a large enough effect in the signal ratio, with a control signal flat, not every such curve was filed as active; inconclusive = small, poorly fitted or top-dose-only effect, or effect the other way, or a change in a side signal; the % refers to the signal ratio;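 also: potency is read from the fitted curve at half-maximal effect; plate controls were basal doxycycline-induced cells for no effect and cells given 10 µM MG132 for full effect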
#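 Concentration-response series (up to 46 uM) were applied to TMD8 dual-reporter cells for 4 h at 37C with doxycycline. Green/red ratio, after filter-overlap correction, defined %Activity; red signal alone was normalised to basal cells and zero luminescence.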
# MCF10A rerep = A quantitative high throughput screen for small molecules that induce DNA re-replication in MCF 10a normal breast cells; MCF 10A DNA re-replication, Hoechst nuclear intensity, 48 h; Potency, µM (top dose mostly 46.1 µM), for inactives: at the top dose activity, positive = re-replication, most hits filed as activators; 2.9% of 350,000 active; also: potency is read from the fitted curve at half-maximal effect; % of control where 0% means no effect; nearly all actives have a fitted effect of over 50% in size
# Giardia killer = Small Molecules that selectively kill Giardia lamblia: qHTS; Giardia lamblia trophozoite viability; 0.15% of 340,000 active; activity change, % at 7.66 µM, hits read low; in the data active = activity change below about -80%; inconclusive = between about -30% and that limit;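 also: parasites exposed to compound for two days anaerobically before the ATP read; % is scaled to controls: 0 for no effect and ±100 for the full control effect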
#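 Luminescent ATP signal served as the viability read-out, measured 15-30 min after adding ATP detection reagent to trophozoites that had been incubated with compounds for 48 hrs at 37 deg C anaerobically at 100 cells/well.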
# RORg inh = qHTS for inhibitors of ROR gamma transcriptional activity. Drosophila S2 Gal4-RORgamma UAS-luciferase reporter, 20 h. Potency, µM (doses to about 53.6 µM), for the others: top-dose activity change, negative = inhibition, hits mostly inhibitors. Nuclear receptor ROR-gamma (Mus musculus), P51450. AID 2551, 2010. 5.4% of 310,000 active; also: potency is read from the fitted curve at half-maximal effect; % is scaled to controls: 0 for no effect and ±100 for the full control effect; nearly all actives have a fitted effect of over 60% in size
# Target sequence (P51450 whole entry, looked up, the tested form may be a part): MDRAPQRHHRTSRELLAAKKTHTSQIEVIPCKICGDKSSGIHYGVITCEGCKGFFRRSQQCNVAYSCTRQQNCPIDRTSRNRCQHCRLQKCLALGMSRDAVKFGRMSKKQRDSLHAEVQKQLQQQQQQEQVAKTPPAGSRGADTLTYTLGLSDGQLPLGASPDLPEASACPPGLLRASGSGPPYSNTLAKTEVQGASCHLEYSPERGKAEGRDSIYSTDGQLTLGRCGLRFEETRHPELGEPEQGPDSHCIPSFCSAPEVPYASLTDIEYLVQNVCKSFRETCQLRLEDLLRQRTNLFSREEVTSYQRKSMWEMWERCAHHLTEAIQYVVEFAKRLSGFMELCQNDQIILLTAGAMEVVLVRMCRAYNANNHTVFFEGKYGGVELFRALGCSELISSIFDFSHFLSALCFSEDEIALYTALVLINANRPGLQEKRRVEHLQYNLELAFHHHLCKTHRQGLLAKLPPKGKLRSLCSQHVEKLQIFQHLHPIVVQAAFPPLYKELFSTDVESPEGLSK
#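 Stably transfected Drosophila Schneider cells are the test system, with ROR gamma fused to Gal4 and luciferase under UAS control; luminescence is read after 20 hr of 700 uM copper sulfate induction at ambient temperature.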
# The depositor's hits bear a star; ? = inconclusive; . = no result shown; [ ] = another dose, or the depositor's remark. Unless noted, calls follow the shape of the dose curve; as a rule, active = well fitted curve in the direction sought with a large enough effect; inconclusive = small, poorly fitted or top-dose-only effect, or another doubt; inactive = no such curve, though single readings can be large; an effect the other way counts as inactive or inconclusive.
SMILES,SW480 rereplic,Gal4-VP16 FLuc,Chronic BCR inh,MCF10A rerep,Giardia killer,RORg inh
COC(=O)c1ccc2c(=O)n(CCc3ccc(S(N)(=O)=O)cc3)c(SCC(=O)C(C)(C)C)nc2c1,.,.,2%,.,.,.
C/C(=N\NC(N)=O)c1ccc(Cl)s1,-2%,-4%,9%,4%,-4,17%
O=C(CCCCCNC(=O)c1ccccc1)N/N=C/c1ccccc1O,5.8µM*,20µM*,?,?,9,6.3µM*
CCOC(=O)c1c(N)c2cc([N+](=O)[O-])cnc2n1C,-12%,7%,?,-3%,-3,15%
CC(=O)n1cc(N(C(=O)CCl)c2ccc(Cl)cc2)c2ccccc21,2.6µM*,?,?,?,14,?
O=c1c2cc(N3CCOCC3)ccc2[nH]c(=S)n1CCCN1CCCCCC1,-10%,7%,-13%,1%,1,-25%
CCOc1ccc(-c2c(C(=O)N/N=C(\C)c3cccnc3)nnn2-c2nonc2N)cc1,-18%,-2%,-1%,-4%,-18,1%
COc1ccc(C2CC(=O)c3cnn(-c4nc(C)cc(C)n4)c3C2)cc1 (stereo not drawn),?,-2%[10 µM],?,0.82µM*,-14,?
COc1cc(-c2oc3cc(O)cc(O)c3c(=O)c2O[C@@H]2O[C@H](CO)[C@@H](O)[C@H](O)[C@H]2O)cc(OC)c1O,.,-3%,.,.,.,-13%
COc1ccc(Cn2nnnc2CN(Cc2cc3cc(C)ccc3[nH]c2=O)C2CCCC2)cc1,14%,?,?,23µM*,-22,35%
COCCN1C(=O)N(c2cccc(OC)c2)C(=O)C1CC(=O)Nc1ccc(OC)cc1 (stereo not drawn),1%,.,2%,0%,-21,.
O=C(N/N=C/C=C/c1ccco1)c1cccc([N+](=O)[O-])c1,-700%,10µM*,?,9%,-8,5µM*
COC(CNC(=O)c1ccc(N2CCc3ccccc32)c([N+](=O)[O-])c1)OC,-3%,18µM*,-5%,?,-6,?
O=C(CCCc1ccccc1)NCc1ccc(Cl)cc1,-2%,0%,?,2%,-16,-12%
Cc1nc2c(-c3ccc(F)cc3)cnn2c(N)c1-c1ccc(F)cc1,25%,-14%,?,5%,-4,-26%
O=C(Nc1ccc(S(=O)(=O)N2CCCC2)cc1)c1ccc(CN2CCc3ccccc3C2)cc1,21%,1.4µM*,8%,?,-9,5.6µM*
O=C(CSc1ncnc2c1cnn2-c1ccccc1)Nc1ccc2c(c1)OCO2,11%,-6%,?,15µM*,-8,13%
COc1ccc(-c2csc(N3C(=O)CNC3=S)n2)cc1,-2%,?,?,-4%,-2,?
OC(CNCc1ccc(Cl)cc1)(c1ccccc1)c1ccc(F)cc1 (stereo not drawn),-1%,11µM*,8%,?,6,?
C=CCN1C(=O)C(Cc2ccc(Br)cc2)S/C1=N\N=C\c1ccco1 (stereo not drawn),-6%,-18%,-11%,17%,-8,14µM*
Cc1cc(-n2c(C)cc(C(=S)N3CCOCC3)c2C)ccc1Br,1%,?,-12%,?,?,8.9µM*
COc1cc(-c2nc3ccc4ccccc4c3c3c2CCC3)cc(OC)c1O,?,?,12%,15µM*,7,-7%
O=C1N/C(=N\c2ccccn2)SC1Cc1ccc(Cl)cc1 (stereo not drawn),-14%,3.2µM*,?,?,12,2µM*
COc1cc(OC)nc(-n2ncc(Br)c(Br)c2=O)n1,7%,4.5µM*,?,4.6µM*,15,2.2µM*
C=CCn1c(CCn2c3ccccc3c3ccccc32)n[nH]c1=S,-40%,3.2µM*,-17%,6%,-3,4µM*

# Assay outcomes from PubChem BioAssay.
